# Article PMC5700166
# Molecular target: GST-Hu-p50 (Homo sapiens, UniProt P19838 7-356)
# Test: protein-binding microarray (PBM); PBM: ~300 nM protein, 6 mM HEPES pH 7.8, 80 mM KCl, 0.5 mM EDTA, 0.5 mM EGTA, 6% glycerol, 35 ng/ul poly-dIdC, 1% milk, 1 h, room temperature; Ap Aiptasia and Nv Nematostella (sea anemones) / Co Capsaspora / Aq Amphimedon (sponge) / Dm Drosophila / Hu human; RHD is the Rel homology domain; high values mean tight binding
# Settings: dsDNA, one strand shown
# Chain of GST-Hu-p50 (P19838 7-356): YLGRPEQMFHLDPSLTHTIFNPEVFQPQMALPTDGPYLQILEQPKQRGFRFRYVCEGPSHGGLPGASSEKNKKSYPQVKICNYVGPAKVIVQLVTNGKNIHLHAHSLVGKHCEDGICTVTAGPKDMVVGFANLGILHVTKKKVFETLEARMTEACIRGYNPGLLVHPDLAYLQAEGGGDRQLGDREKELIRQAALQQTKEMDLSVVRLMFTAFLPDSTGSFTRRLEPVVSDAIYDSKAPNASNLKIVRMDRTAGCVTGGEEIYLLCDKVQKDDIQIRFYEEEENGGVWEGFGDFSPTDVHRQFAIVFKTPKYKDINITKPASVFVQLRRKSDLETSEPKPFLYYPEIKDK
row,Sequence,binding signal [z-score]
1,CCGATTAACATCAATAAAATCCCTGATGTTAATCGGGTCTTGATTCGCTTGACGCTGCTG,4.24
2,CCGATTAACATCAGAAACTCCCATGATGTTAATCGGGTCTTGATTCGCTTGACGCTGCTG,2.9
3,CCGATTAACATCAGGGACTTCCATGATGTTAATCGGGTCTTGATTCGCTTGACGCTGCTG,4.56
4,CCGATTAACATCAGGAAAGCACCTGATGTTAATCGGGTCTTGATTCGCTTGACGCTGCTG,4.74
5,CCGATTAACATCAAGGAAGTCCCTGATGTTAATCGGGTCTTGATTCGCTTGACGCTGCTG,4.82
6,CCGATTAACATCAGGGAAGGCCCTGATGTTAATCGGGTCTTGATTCGCTTGACGCTGCTG,2.96
7,CCGATTAACATCAGGAGAGCCCCTGATGTTAATCGGGTCTTGATTCGCTTGACGCTGCTG,3.2
8,CCGATTAACATCAAGGGACTTTCTGATGTTAATCGGGTCTTGATTCGCTTGACGCTGCTG,5.98
9,CCGATTAACATCAGGGAGGCCCCTGATGTTAATCGGGTCTTGATTCGCTTGACGCTGCTG,3.63
10,CCGATTAACATCAGGGGACTTCATGATGTTAATCGGGTCTTGATTCGCTTGACGCTGCTG,5.72
11,CCGATTAACATCAGGGACTTCACTGATGTTAATCGGGTCTTGATTCGCTTGACGCTGCTG,4.12
12,CCGATTAACATCAAAGAAGTCCCTGATGTTAATCGGGTCTTGATTCGCTTGACGCTGCTG,5.29
13,CCGATTAACATCAAAAAGCCCCTTGATGTTAATCGGGTCTTGATTCGCTTGACGCTGCTG,6.72
14,CCGATTAACATCAGAAATTACCCTGATGTTAATCGGGTCTTGATTCGCTTGACGCTGCTG,4.72
15,CCGATTAACATCAGGGCTCCCCATGATGTTAATCGGGTCTTGATTCGCTTGACGCTGCTG,1.51
16,CCGATTAACATCAAAAATGCCCCTGATGTTAATCGGGTCTTGATTCGCTTGACGCTGCTG,5.92
17,CCGATTAACATCAGGAAAGTCCCTGATGTTAATCGGGTCTTGATTCGCTTGACGCTGCTG,7.09
18,CCGATTAACATCACGGGATTACCTGATGTTAATCGGGTCTTGATTCGCTTGACGCTGCTG,1.16
19,CCGATTAACATCAGGGTTTCACCTGATGTTAATCGGGTCTTGATTCGCTTGACGCTGCTG,2.5
20,CCGATTAACATCAGAAAAATACCTGATGTTAATCGGGTCTTGATTCGCTTGACGCTGCTG,3.16

row,Sequence,binding signal [z-score]
1,CCGATTAACATCACGGTAATTCCTGATGTTAATCGGGTCTTGATTCGCTTGACGCTGCTG,1.7
2,CCGATTAACATCAAAATACCCCTTGATGTTAATCGGGTCTTGATTCGCTTGACGCTGCTG,6.17
3,CCGATTAACATCAGGGACATCCCTGATGTTAATCGGGTCTTGATTCGCTTGACGCTGCTG,3.84
4,CCGATTAACATCACGGGATTTCGTGATGTTAATCGGGTCTTGATTCGCTTGACGCTGCTG,2.12
5,CCGATTAACATCAAACCTTCCCCTGATGTTAATCGGGTCTTGATTCGCTTGACGCTGCTG,4.13
6,CCGATTAACATCAGGCAAGCCCCTGATGTTAATCGGGTCTTGATTCGCTTGACGCTGCTG,3.36
7,CCGATTAACATCAGGGATTGCCCTGATGTTAATCGGGTCTTGATTCGCTTGACGCTGCTG,2.54
8,CCGATTAACATCAGGGAGTTCACTGATGTTAATCGGGTCTTGATTCGCTTGACGCTGCTG,2.32
9,CCGATTAACATCAGAAATACCCATGATGTTAATCGGGTCTTGATTCGCTTGACGCTGCTG,5.12
10,CCGATTAACATCAGGAAATCACCTGATGTTAATCGGGTCTTGATTCGCTTGACGCTGCTG,5.42
11,CCGATTAACATCAGGGTTTTTAGTGATGTTAATCGGGTCTTGATTCGCTTGACGCTGCTG,1.99
12,CCGATTAACATCAGGGGCTTCACTGATGTTAATCGGGTCTTGATTCGCTTGACGCTGCTG,4.01
13,CCGATTAACATCAAGGGGGGTTATGATGTTAATCGGGTCTTGATTCGCTTGACGCTGCTG,5.59
14,CCGATTAACATCAGGAAGCCCCATGATGTTAATCGGGTCTTGATTCGCTTGACGCTGCTG,3.77
15,CCGATTAACATCAGGAAATTACCTGATGTTAATCGGGTCTTGATTCGCTTGACGCTGCTG,3.82
16,CCGATTAACATCAAGGGAACCCCTGATGTTAATCGGGTCTTGATTCGCTTGACGCTGCTG,3.12
17,CCGATTAACATCAGATCCCCCCCTGATGTTAATCGGGTCTTGATTCGCTTGACGCTGCTG,5.36
18,CCGATTAACATCAGAGAAGCCCCTGATGTTAATCGGGTCTTGATTCGCTTGACGCTGCTG,4.67
19,CCGATTAACATCAGGAGAGTCCCTGATGTTAATCGGGTCTTGATTCGCTTGACGCTGCTG,3.89
20,CCGATTAACATCAGGGAGGTACCTGATGTTAATCGGGTCTTGATTCGCTTGACGCTGCTG,2.03
